Compounds with a hit are over-represented: about 3.3% of the library has one in this group of screens.
CendR NRP1 mod = modulators of CendR peptide binding to NRP-1, primary screen, biochemical, fluorescence polarization, uHTS; AID 602438, 2012; inhibition, % at 25 µM; 360,000 compounds, 0.85% hits; FAM-RPARPAR peptide binding to NRP-1;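 active = inhibition or corrected inhibition above about 18%, plus a signal ratio from 0.5 to 1.5, limit read from the data, passing the limit was not always enough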
Target sequence (O14786 whole entry, looked up): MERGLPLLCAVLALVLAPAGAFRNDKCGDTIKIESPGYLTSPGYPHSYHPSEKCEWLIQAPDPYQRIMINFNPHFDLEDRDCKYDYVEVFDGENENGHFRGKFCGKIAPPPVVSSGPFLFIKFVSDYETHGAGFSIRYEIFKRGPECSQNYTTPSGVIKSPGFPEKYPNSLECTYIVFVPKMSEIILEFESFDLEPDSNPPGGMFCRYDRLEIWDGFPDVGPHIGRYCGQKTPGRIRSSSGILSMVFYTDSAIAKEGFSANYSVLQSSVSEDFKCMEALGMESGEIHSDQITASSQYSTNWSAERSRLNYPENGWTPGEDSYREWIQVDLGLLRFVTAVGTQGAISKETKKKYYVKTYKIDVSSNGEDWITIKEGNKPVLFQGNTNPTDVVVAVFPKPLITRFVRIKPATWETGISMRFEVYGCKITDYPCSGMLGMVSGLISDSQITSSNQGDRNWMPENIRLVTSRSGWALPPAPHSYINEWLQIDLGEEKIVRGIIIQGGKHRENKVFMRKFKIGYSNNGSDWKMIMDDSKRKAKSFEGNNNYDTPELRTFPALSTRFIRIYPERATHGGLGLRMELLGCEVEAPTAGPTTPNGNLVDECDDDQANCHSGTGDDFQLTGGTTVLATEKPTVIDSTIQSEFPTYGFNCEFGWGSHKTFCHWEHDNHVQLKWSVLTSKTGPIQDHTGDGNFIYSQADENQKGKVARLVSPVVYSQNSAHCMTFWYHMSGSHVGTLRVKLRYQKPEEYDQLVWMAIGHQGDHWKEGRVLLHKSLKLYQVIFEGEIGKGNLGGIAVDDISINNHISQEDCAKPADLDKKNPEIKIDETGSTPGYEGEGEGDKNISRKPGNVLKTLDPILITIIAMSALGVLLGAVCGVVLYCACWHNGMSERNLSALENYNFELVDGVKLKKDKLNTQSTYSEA
HNF4A DNA FP = change in binding of human HNF4A to DNA, primary screen, biochemical, fluorescence polarization, FITC-DNA; Hepatocyte nuclear factor 4-alpha (Homo sapiens), P41235; 1 h; activity change, % at 10 µM; 360,000 compounds, 0.3% hits; in the data active = activity change above about 30%, passing the limit was not always enough
Fh CTSL1 inh = Fasciola hepatica cathepsin L1 inhibitors, primary screen, counter-screen for PFM18AAP inhibitor project, biochemical, QFRET, fluorogenic peptide substrate; recombinant F. hepatica cathepsin L1, Z-Leu-Arg-MCA fluorescence; inhibition, % at 5.96 µM; 300,000 compounds, 0.49% hits;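 active = inhibition above the mean of all tested compounds plus 3 SD, set per screening campaign, cut at about 17% in these data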
TPT1 inh = Candida albicans TPT1 enzyme inhibitors, primary screen, biochemical, fluorescence polarization; 300,000 compounds, 0.81% hits; recombinant caTPT1, FP RNA substrate dephosphorylation; AID 1962, 2009; inhibition, % at 5 µM; tRNA 2'-phosphotransferase TPT1 (Candida albicans SC5314);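 active = inhibition above the mean of all tested compounds plus 3 SD, set per screening campaign, cut at about 24% in these data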
Rpn11 block = Rpn11 (PSMD14) deubiquitinase inhibitors, primary screen, biochemical, fluorescence polarization, uHTS. human 26S proteasome, Ub4-pepOG fluorescence polarization; 20S core pre-blocked with epoxomicin. AID 588493, 2011. 26S proteasome non-ATPase regulatory subunit 14 (Homo sapiens), O00487. inhibition, % at 20 µM. 360,000 compounds, 0.59% hits;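 active = inhibition at 20 µM, scaled to each plate's controls, above about 33%, limit read from the data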
PHOSPHO1 inh = PubChem AID 1565; recombinant PHOSPHO1, absorbance phosphatase assay; Phosphoethanolamine/phosphocholine phosphatase (Homo sapiens), Q8TCT1; 290,000 compounds, 1.1% hits; inhibition, % at 13.3 µM; in the data active = inhibition above about 60%
Hits are given with their value; – = inactive; · = no result given.

SMILES	CendR NRP1 mod	HNF4A DNA FP	Fh CTSL1 inh	TPT1 inh	Rpn11 block	PHOSPHO1 inh
COCCn1c(SCC(=O)c2ccc(Cl)cc2)nnc1C(C)C	–	–	–	–	–	75
O=C(CNC(=O)c1ccccc1)NCC(=O)OCc1ccccc1Cl	–	–	–	–	–	60.0
CCOc1ccc(N=C2NC(=O)SC2CC(=O)OC)cc1 (centres undefined)	–	–	–	–	–	–
Cn1c(N)c(S(=O)(=O)N2CCN(c3ccccc3Cl)CC2)c(=O)n(C)c1=O	26.6	–	–	–	–	–
CC1CCC(NC(=O)C2CCC(CNS(=O)(=O)c3cccc4cccnc34)CC2)CC1 (centres undefined)	21	–	–	–	–	–
S=c1[nH]nc(CSc2nc3ccccc3s2)n1Cc1ccccc1	–	–	–	–	–	98
COc1ccc(N2C(=O)/C(=C/c3cccs3)NC2=S)cc1	–	–	–	–	–	75.1
O=C(NCc1ccccc1Cl)c1cccc(NC(=O)c2ccccc2)c1	18.3	–	–	–	–	–
Cc1ccc(N2C(=O)[C@@H]3[C@H](C2=O)C2c4ccccc4C=CN2[C@@H]3C(=O)c2ccco2)c(C)c1 (some centres undefined)	–	–	34.7	–	–	–
COC(=O)C(NC(=O)CCC(=O)N[C@@H](C(=O)OC)c1ccccc1)c1ccccc1 (some centres undefined)	25	–	–	–	–	–
COCCn1c(-c2ccc(Cl)cc2)cnc1SCC(=O)NCc1cccs1	–	–	–	–	–	74
CCOc1cnc(-c2c(-c3c(Cl)cccc3Cl)noc2C)o1	27.1	–	–	–	–	–
C[C@@H](NC(=O)[C@H]1O[C@@H](n2cnc3c(N)ncnc32)[C@H](O)[C@@H]1O)c1cccc2ccccc12	–	–	·	·	–	·
Cn1c(=O)c(/C=C/c2ccc(F)cc2)nc2ccccc21	–	–	·	·	–	–
O=C(O)C[C@H]1c2cc(F)ccc2S(=O)(=O)N1C1CCCCC1	25.1	–	–	–	–	·
Cc1ccc(-n2c(-c3c(-c4ccccc4)noc3C)n[nH]c2=S)cc1	–	–	–	–	–	85.1
O=S(=O)(c1ccccc1)N1N=C(c2ccccc2)CC1c1ccco1 (centres undefined)	·	·	–	–	·	–
O=C(CCl)Nc1cc(S(=O)(=O)N2CCCCCC2)ccc1Cl	–	–	80	–	–	–
CCn1c2ccccc2c2cc(/C=N/n3cn[nH]c3=S)ccc21	–	–	–	–	–	–
CCN(CC)c1ccc(CNc2nc3ccccc3n2C(C)C)cc1	–	–	–	–	–	–
CC(C)c1ccc(NC2CCCN(C(=O)c3cscn3)C2)cc1 (centres undefined)	21	–	·	·	–	–
COc1ccc(C(=O)NNC(=S)NC(=O)c2ccc(Cl)cc2)cc1	·	·	–	–	·	·
O=C(O)c1ccc(-n2c(-c3ccc(Br)cc3)n[nH]c2=S)cc1	–	–	–	–	–	102.7
COc1cc(NC(=O)C/C(C)=N/NC(=O)c2ccccn2)c(OC)cc1Cl	23.1	–	–	–	–	–
CN(C)C(=O)COC(=O)c1ccccc1Sc1ccccc1C#N	–	–	–	–	–	68.1
SMILES	CendR NRP1 mod	HNF4A DNA FP	Fh CTSL1 inh	TPT1 inh	Rpn11 block	PHOSPHO1 inh
O=C(COC(=O)c1ccccc1)c1ccc(S(=O)(=O)N2CCCCC2)cc1	–	–	·	·	–	·
COc1ccc(-n2c(=S)[nH]c3cc(C(=O)NCc4ccco4)ccc3c2=O)c(OC)c1	–	–	19	–	–	–
Cc1ccc(C)c(S(=O)(=O)N2C(=S)NC(=O)C2C(C)C)c1 (centres undefined)	–	–	17	–	–	–
Cc1nc(COC(=O)c2ccc(S(=O)(=O)N3CCCC3)cc2)cs1	–	–	–	–	–	81
CS(=O)(=O)c1ccc2nc(NC(=O)Nc3ccccc3F)sc2c1	–	–	–	–	–	–
COc1ccc(Nc2nc(-c3sc(NC(C)=O)nc3C)cs2)cc1	·	·	–	–	·	73.1
N#CC1=C(N)Oc2cc(N)ccc2C1c1cccc(F)c1 (centres undefined)	–	–	–	–	–	–
NC(=O)CSc1nnc2n(N)c(=O)c3ccccc3n12	–	–	–	–	–	–
S=c1[nH]nc(CCc2ccccc2)n1Cc1ccccc1	–	–	–	–	–	–
CN(C)c1ccc(C2/C(=C(/O)c3ccc(Br)cc3)C(=O)C(=O)N2C)cc1 (centres undefined)	–	–	–	–	–	–
COc1ccc(CNC(=O)C(C)Sc2ccc(C)cc2)cc1 (centres undefined)	–	–	–	–	–	–
Cc1cc(C(=O)NN=C(Cc2ccccc2)Cc2ccccc2)c(C)o1	–	–	–	–	–	–
COCc1nnc(NC(=O)c2ccccc2[N+](=O)[O-])s1	–	–	–	–	–	–
C=CCn1c(CSc2nc3ccccc3s2)n[nH]c1=S	–	–	–	–	–	106
C=CCc1c(C)nc(SC)nc1Nc1ccc(C(C)=O)cc1	–	–	–	–	–	73.8
COc1ccc(-n2c(CNC(=O)c3cccs3)n[nH]c2=S)cc1	31.3	–	–	–	–	–
Cc1ccc(-c2n[nH]c(=S)n2/N=C/c2cccn2C)cc1	–	–	–	–	–	–
O=C(O)c1nnn(-c2cc(C(F)(F)F)cc(C(F)(F)F)c2)c1-c1ccccc1	–	–	46	–	–	–
CCOc1ccc(/C=C/C(=O)N(CC)CC(=O)Nc2ccc3c(c2)OCCO3)cc1OC	–	–	–	–	–	·
Cc1ccc2nc(Cl)c(C3CC(c4cccs4)=NN3C(=O)CCCC(=O)O)cc2c1 (centres undefined)	–	–	–	–	–	–
O=C(NCC1CCCO1)c1cccc(N2C(=O)C3C4C=CC(C4)C3C2=O)c1 (centres undefined)	–	–	–	–	–	–
COc1cc2c(-c3ccc(O)cc3)nc3c(c(C)nn3-c3ccccc3)c2cc1OC	–	160	–	–	–	–
CCN(CC)c1ncnc2c1ncn2[C@H]1CN(Cc2ccc(Cl)cc2)C[C@@H](CO)O1	–	–	·	·	–	·
CC(=O)c1c(C)n(CC(=O)NCc2ccco2)c2ccccc12	–	–	–	–	–	68.6
CC(C)c1ccc(CN2CCC(n3nccc3NC(=O)C3CCCC3)CC2)cc1	–	–	·	·	–	·
C=CCOc1ccc(CNC(C)(C)C)cc1OC	24	51	–	–	–	–
C/C=C/C(=O)N1CC2(CC(c3cccc(NC(=O)/C(C)=C/C)c3)=NO2)C[C@H]1C(N)=O (some centres undefined)	–	–	18	–	–	–
